The record followed here is PubChem BioAssay (Tox21).

Values joined by “and” are separate entries in the source; they are usually repeats but may differ in a detail not shown here. Equal values may be shown once. Records with an inconclusive call do not appear. Values without a mark were called inactive. Active and inactive are the calls of the source. The call rests on the fitted dose curve; in most records, active means well fitted cell-killing curve with a large enough effect in the repeat runs; inconclusive means weak or mixed curves; inactive means flat fitted curve, though single readings scatter.
On the % scale 0 is the no-effect control and ±100 the full control effect; potency means the concentration at half of the fitted maximal effect.

This assay in a line: qHTS RealTime-Glo MT Cell Viability Assay in HepG2 cells - 16 hour (AID 1224885). Further: nearly all actives have a fitted effect of over 50% in size. To be noted: RealTime-Glo luminescence; series mostly up to 76.8 µM; activity change, negative = cytotoxic: at the top concentration. The text has this: U.S. Tox21 Program National Center for Advancing Translational Sciences [NCATS] NIH Chemical Genomics Center [NCGC] U.S. Environmental Protection Agency [EPA] National Institutes of Environmental Health Sciences [NIEHS] National Toxicology Program [NTP] U.S. Food and Drug Administration [FDA] Tox21 Assay Overview: Measure of cell viability is critical in the cell-base assay. Analysis of cell viability is necessary for the characterization of cell responses to cytotoxic drugs and environmental stress. A RealTime-Glo MT Cell Viability Assay to monitor cell viability in real time of continues cell culture during 40 hours of compound treatment was used to screen Tox21 10K library compounds in HepG2 cells. The RealTime-Glo MT Cell Viability Assay is a nonlytic, homogeneous, bioluminescent method to measure cell viability in real time using a simple, plate-based method. The assay involves adding NanoLuc luciferase and a cell-permeant prosubstrate to cells in culture. Viable cells reduce the proprietary prosubstrate to generate a substrate for NanoLuc luciferase. This substrate diffuses from cells into the surrounding culture medium, where it is rapidly used by the NanoLuc Enzyme to produce a luminescent signal. The signal correlates with the number of viable cells, making the assay well suited for cytotoxicity studies.
Tox21 Assay Protocol Summary: The mixture of HepG2 cell suspension and reagents were dispensed at 600cells/6 ul/well in 1536-well tissue culture treated black solid bottom plates using a Multidrop dispenser. After the assay plates were incubated at a 37 C/5% CO2 incubator for 5 hours, 23 nL of compounds dissolved in DMSO, positive and negative controls was transferred to the assay plate by a pintool work station. The plates were incubated at 37 C for 40 hours. The luminescence intensity were measured at 0h, 8h, 16h, 24h, 32h and 40h time points using ViewLux plate reader during compound treatment.
(In general: In qHTS, concentration-response curves come from the screen itself.)
With `[Cl-].[Cl-].[Hg+2]`, the Potency was 48.8 µM (active) and 3.89 µM (active). Consider `CCOP(=O)(O)C(N)=O`, for which the “activity change, negative = cytotoxic” value is 0.289%. On the same count and under the same terms, under `CC(C)(C#N)C(C)(C)C#N` stands 2.57%; under `O=C=NC1CCCCC1`, -0.663%; under `CC(O)CN1CCN(CC(=O)[O-])CCN(CC(=O)[O-])CCN(CC(=O)[O-])CC1.[Gd+3]` (stereo not given), 2% [at 35.3 µM].

With `CCOC(C(=O)OCCN(C)C)(c1ccccc1)c1ccccc1`, the “activity change, negative = cytotoxic” value was -14.9% [at 35.3 µM]. The same measure, in the same setting: under `CC(C)(c1ccccc1)c1cc(-n2nc3ccccc3n2)c(O)c(C(C)(C)c2ccccc2)c1` stands 1.05% [at 35.3 µM]; under `COc1cc(CC#N)cc(OC)c1OC`, 2.85% [at 35.3 µM].

Take `Nc1cccc2ccccc12`: the Potency entry was “inactive”.

On to `CCCCCCCCCCCCCCCl`, for which the “activity change, negative = cytotoxic” value is 0.381%. The same measure, in the same setting: under `COC1=CC(=O)O[C@@H](/C=C/c2ccc3c(c2)OCO3)C1` stands 0.205%. For the compound `CC(C)c1ccc(OP(=O)(Oc2ccc(C(C)C)cc2)Oc2ccc(C(C)C)cc2)cc1`, the Potency result was “inactive”. On to `CC(C)CCCCCCCOC(=O)c1ccccc1C(=O)OCCCCCCCC(C)C`, for which the “activity change, negative = cytotoxic” value was 11.9%. Same read-out and setting: under `C=CCc1ccccc1O` stands 0.176%. The same measure, in the same setting: under `CCCN(CCOc1c(Cl)cc(Cl)cc1Cl)C(=O)n1ccnc1` stands -20.1%; under `CCC(C)Cl` (stereo not given), 2.93%. Same read-out and setting: under `CC(=O)OC(c1ccccc1)C(Cl)(Cl)Cl` (stereo not given) stands -7.26%; under `C=CCSSCC=C`, 1.63%. For the compound `C[N+]1(CCF)[C@@H]2CC[C@H]1CC(OC(=O)C(O)(c1ccccc1)c1ccccc1)C2` (stereo not given in full), the “activity change, negative = cytotoxic” value was 4.83% [at 35.3 µM]. On to `CC(C)(C)c1ccc(CCOc2ncnc3ccccc23)cc1`, for which the “activity change, negative = cytotoxic” value was -0.473%. Same read-out and setting: under `O=C(Cc1ccccc1)OCCc1ccccc1` stands -3.4%. Consider `Cc1ccc(N)c(C)c1`, for which the Potency result was “inactive”. In the case of `C#C[C@]1(O)CC[C@H]2[C@@H]3CCC4=CC(=O)CCC4=C3C=C[C@@]21CC`, the “activity change, negative = cytotoxic” value was -23% [at 35.3 µM]. As for `CC(Oc1cccc(Cl)c1)C(=O)O` (stereo not given), the “activity change, negative = cytotoxic” value is 3.79%. `Cc1ccc2c(C)cccc2c1`: the “activity change, negative = cytotoxic” value is -0.251%. The same measure, in the same setting: under `CCCCOC(=O)CCC(=O)OCCCC` stands 1.52%. In the case of `CN(C)c1ccc(N=O)cc1`, the Potency is 55.1 µM (active) and 43.6 µM (active).

As to `C=CC(=O)NC(C)(C)CC(C)=O`, the “activity change, negative = cytotoxic” value was 3.44%. Same read-out and setting: under `COc1ccccc1N1CCNCC1` stands 3.45% [at 35.3 µM]; under `COc1cc(C[C@@H](C)N)c(OC)cc1Br`, -7.59%. Same read-out and setting: under `C=CCOC(=O)C(C)(C)OC(=O)c1cc(-n2c(=O)cc(C(F)(F)F)n(C)c2=O)ccc1Cl` stands -7.6%. With `Clc1ccc(Cl)c(Cl)c1`, the Potency entry is “inactive”. Take `CCCC[P+](CC)(CCCC)CCCC` (tested in a mixture with another compound): the “activity change, negative = cytotoxic” value is -1.7%.

In the case of `CC[N+]1(C)CCCC(OC(=O)C(O)(c2ccccc2)c2ccccc2)C1` (stereo not given), the “activity change, negative = cytotoxic” value is 2.73% [at 35.3 µM]. `CCCCCCCCn1sccc1=O`: the Potency was 43.7 µM (active) and 16.2 µM (active). For the compound `CCC1(CCC(C)C)C(=O)NC(=O)NC1=O`, the “activity change, negative = cytotoxic” value is -1.12%. Same read-out and setting: under `O=[N+]([O-])O[C@H]1CO[C@H]2[C@@H]1OC[C@H]2O[N+](=O)[O-]` stands -1.05% [at 35.3 µM]; under `C[C@]12CC[C@H]3[C@@H](CCC4=CC(=O)CC[C@@H]43)[C@@H]1CC[C@@H]2OC(=O)CCc1ccccc1`, -10.8% [at 35.3 µM]. As for `C[C@H](N)[C@H](O)c1ccc(O)c(O)c1`, the “activity change, negative = cytotoxic” value is -2.23% [at 35.3 µM]. The same measure, in the same setting: under `O=C(Cl)OCCOCCOC(=O)Cl` stands -0.839%.
